One experiment deals with TAB109. The experiment is described as follows: qHTS profiling for inhibitors of Plasmodium falciparum proliferation (AID 504749).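 Further: 0% = DMSO vehicle and full inhibition = artemisinin control; nearly all actives have a fitted effect of over 60% in size.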 The following applies: P. falciparum in erythrocytes, SYBR Green DNA, 72 h; series mostly up to 28.7 µM. A digest of the protocol: (§1)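 P. falciparum-infected erythrocytes (0.3% parasitemia, 2.5% hematocrit) incubated with compound 72 h at 37 C, 5% CO2. Parasite DNA detected by SYBR Green after lysis, overnight at room temperature; normalised to 0.29 uM artemisinin and DMSO.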
A general note: Quantitative high-throughput screening tests each substance at several concentrations.

For a further experiment, the system named is TAB113. Described as above. The note with it: P. falciparum in erythrocytes, SYBR Green DNA, 72 h; series mostly up to 28.7 µM. A digest of the protocol:
as §1

The next experiment deals with TAB165. Described as above. The following applies: P. falciparum in erythrocytes, SYBR Green DNA, 72 h; series mostly up to 28.7 µM. A digest of the protocol:
as §1

The test system of another experiment is W2. The experiment is described as above. The note with it: P. falciparum in erythrocytes, SYBR Green DNA, 72 h; series mostly up to 28.7 µM. A digest of the protocol: as §1
Experiment [1] concerns CRL-7250. The experiment is described as follows: Cytotoxic Profiling of Annotated Libraries Using Quantitative High-Throughput Screening (AID 1296008). Further: nearly all actives have a fitted effect of over 60% in size. On max response: on the % scale 0 is the no-effect control and ±100 the full control effect. The following applies: Five cell lines viability, CellTiter-Glo ATP luminescence, 48-72 h; max response: active compounds read low. In outline:
(§2)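 Cells exposed to compounds for 48 or 72 hr at 37 degrees Celsius. Viability read as ATP-coupled luminescence with CellTiter-Glo after 10 min at room temperature.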

The test system of another experiment is HEK293. The description is as above. The note with it: Five cell lines viability, CellTiter-Glo ATP luminescence, 48-72 h; max response: active compounds read low. In outline: as §2
The test system of experiment [2] is HaCat. Described as above. The following applies: Five cell lines viability, CellTiter-Glo ATP luminescence, 48-72 h; max response: active compounds read low. In outline:
as §2
A general note: Cellular ATP, detected with luciferase, serves as a proxy for viable cell number.

For a further experiment, the system named is KB-3-1. Described as above. The following applies: Five cell lines viability, CellTiter-Glo ATP luminescence, 48-72 h; max response: active compounds read low. In outline: as §2
Experiment [3] has as its system NIH3T3. The experiment is described as above. The following applies: Five cell lines viability, CellTiter-Glo ATP luminescence, 48-72 h; max response: active compounds read low. In outline: as §2
Experiment [4] has as its system HACAT. The experiment is described as follows: qHTS assay to identify novel small-molecules to repurpose for Merkel cell carcinoma treatment (AID 1296009). Further: nearly all actives have a fitted effect of over 60% in size. Further: potency means the concentration at half of the fitted maximal effect. The following applies: MCC and control cell lines, CellTiter-Glo viability, 72 h; at 44.8 µM (top of the series) unless noted. In outline:
(§3)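 Cells were treated for 72 hr at 37 degree celsius with compounds in 8- or 11-point dose response. Viability was read by CellTiter-Glo luminescence, normalized to no-cell (cytotoxicity) and DMSO controls.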

The next experiment deals with MCC-13. The experiment is described as above. The note with it: MCC and control cell lines, CellTiter-Glo viability, 72 h; series mostly up to 46 µM. A digest of the protocol: as §3
For the next experiment, the system named is MKL-1. The description is as above. The following applies: MCC and control cell lines, CellTiter-Glo viability, 72 h; series mostly up to 46 µM. In outline:
as §3

Another experiment concerns MKL-2. The experiment is described as above. The note with it: MCC and control cell lines, CellTiter-Glo viability, 72 h; series mostly up to 46 µM. A digest of the protocol:
as §3

In experiment [5] the test system is NIH3T3. Described as above. The note with it: MCC and control cell lines, CellTiter-Glo viability, 72 h; at 44.8 µM (top of the series) unless noted. A digest of the protocol: as §3
For a further experiment, the system named is UISO. The description is as above. The note with it: MCC and control cell lines, CellTiter-Glo viability, 72 h; series mostly up to 46 µM. A digest of the protocol:
as §3

The next experiment concerns WaGa. The experiment is described as above. The note with it: MCC and control cell lines, CellTiter-Glo viability, 72 h; series mostly up to 46 µM. In outline:
as §3

A further experiment concerns C33A. The experiment is described as follows: Primary qHTS to identify gynecologic anti-cancer compounds using libraries of approved drugs and bioactive compounds (AID 1345084). Further: on the % scale 0 is the no-effect control and ±100 the full control effect; nearly all actives have a fitted effect of over 55% in size. The following applies: Gynecologic cancer cell panel viability, ATPlite luminescence, 48 h; series mostly up to 57.5 µM. A digest of the protocol:
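Luminescence from the ATPlite ATP-monitoring reagent indicates viable cell number; lower signal means cytotoxicity. Cells received compound 16 h after seeding and were exposed for 48 h across five concentrations.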

The subject of another experiment is MCC-26. The experiment is described as follows: qHTS assay to identify novel small-molecules to repurpose for Merkel cell carcinoma treatment (AID 1296009). Further: nearly all actives have a fitted effect of over 60% in size. Further: potency means the concentration at half of the fitted maximal effect. The following applies: MCC and control cell lines, CellTiter-Glo viability, 72 h; series mostly up to 46 µM. A digest of the protocol: as §3
The test system of experiment [6] is CRL-7250. The description is as above. The following applies: MCC and control cell lines, CellTiter-Glo viability, 72 h; series mostly up to 44.8 µM. In outline: as §3

Where “and” joins values, the source holds several entries; their conditions need not be identical. Identical values can stand only once. Inconclusive results are not listed. Values without a mark were called inactive. Calls of active or inactive are those of the source. The call rests on the fitted dose curve; in most records, active means well fitted curve in the direction sought with a large enough effect; inconclusive means small, poorly fitted or top-dose-only effect, or another doubt; inactive means no such curve, though single readings can be large; an effect the other way counts as inactive or inconclusive.

As for `O=C(NC(O)C(Cl)(Cl)Cl)NC(O)C(Cl)(Cl)Cl` (configuration not stated), the Potency entry in the experiment with TAB109, in the experiment on TAB113, with TAB165, with W2, in the experiment with MCC-13 and in the experiment on MKL-1 was “inactive” each time. The Potency entry in the experiment on MKL-2, with UISO, in the experiment on WaGa and with C33A was “inactive” throughout. The max response is 1.53% in the experiment on CRL-7250 [1], 0.365% in the experiment on HEK293 and 2.53% with KB-3-1. The call in the experiment on HaCat [2], with NIH3T3 [3], in the experiment on HACAT [4] and with NIH3T3 [5] was inactive.
For `CCCC1CCCCN1` (configuration not stated), the Potency entry in the experiment with TAB109, in the experiment with TAB113, with TAB165, in the experiment with W2, with MCC-13 and in the experiment with MCC-26 was “inactive” in each case. Moreover, the Potency result with MKL-1, in the experiment on MKL-2, in the experiment with UISO, in the experiment on WaGa and in the experiment with C33A was “inactive” throughout. Also, the max response with CRL-7250 [1] was -4.9%; with HEK293, -7.03%; with KB-3-1, -0.9%. For the same compound, the compound was called inactive in the experiment on HaCat [2], in the experiment on NIH3T3 [3], with HACAT [4] and with NIH3T3 [5].
`CN(C)CCN(C)CCc1ccc(Cl)c(Cl)c1`: the outcome with CRL-7250 [1] and in the experiment on CRL-7250 [6] was inactive. Further, the max response was 0.598% in the experiment on HEK293, -22.4% with HaCat [2], 0.794% in the experiment on KB-3-1 and -6.27% in the experiment on NIH3T3 [3]. The Potency entry in the experiment with MCC-13, in the experiment with MKL-1, with MKL-2, in the experiment on UISO and in the experiment with WaGa was “inactive” throughout.
As to `CNCC(O)c1ccc(O)cc1` (configuration not stated), the max response was -6.88% with CRL-7250 [1]; -14.1% and 1.65% with HEK293; 12.6% with KB-3-1; -18% in the experiment with NIH3T3 [3]. For the same compound, the compound was called inactive with HaCat [2], in the experiment with KB-3-1, in the experiment with NIH3T3 [3], in the experiment on HACAT [4] and with NIH3T3 [5]. In addition, the Potency result in the experiment with MCC-13, with MKL-1, with MKL-2, in the experiment on UISO, in the experiment on WaGa and in the experiment on C33A was “inactive” in each case.
On to `O=C1CC[C@@]2(O)[C@H]3Cc4ccc(O)c5c4[C@@]2(CCN3CC2CC2)[C@H]1O5`, for which the max response is -7.93% in the experiment with CRL-7250 [1], 6.29% in the experiment on KB-3-1 and -0.716% with NIH3T3 [3]. Also, the compound was classed as inactive in the experiment with CRL-7250 [1], with HaCat [2], with KB-3-1, in the experiment on NIH3T3 [3], in the experiment on CRL-7250 [6] and in the experiment on HACAT [4]. The result with NIH3T3 [5] was inactive. In addition, the Potency result with MCC-13, in the experiment on MKL-1, in the experiment with MKL-2, in the experiment on UISO, in the experiment on WaGa and in the experiment on C33A was “inactive” throughout.
On to `CC[C@@H](CO)NC(=O)[C@@H]1C=C2c3cccc4c3c(cn4C)C[C@H]2N(C)C1`, for which the max response with CRL-7250 [1] is 4.07%; in the experiment on HEK293, -25.3%; with KB-3-1, -9.77%; in the experiment on NIH3T3 [3], 2.49%. Moreover, the call in the experiment on HaCat [2] and in the experiment on HACAT [4] was inactive. Further, the Potency entry in the experiment on MCC-13, with MCC-26 and in the experiment on C33A was “inactive” in each case. Also, the Potency with MKL-1 is 21.1 µM (active).

The values are drawn from PubChem BioAssay (NCATS).
